Test [1] concerns the target Estrogen receptor (Homo sapiens) (UniProt P03372). In words: ATG_ERa_TRANS: Attagene TRANS-FACTORIAL HepG2 Assay for human Estrogen Receptor alpha (ERa) (AID 2282970). As to conditions: HepG2 Attagene TRANS ERa GAL4 reporter, mRNA. In outline: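 After 24 h of compound treatment, RNA from HepG2 cells bearing transfected GAL4-UAS reporter constructs is converted to cDNA, amplified and fluorescently labelled. Capillary electrophoresis resolves the ERa-linked reporter; DMSO serves as negative control.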

Test [2] has as its target Steroid hormone receptor ERR1 (Homo sapiens) (UniProt P11474). Kind of test: ATG_ERRa_TRANS: Attagene TRANS-FACTORIAL HepG2 Assay for human Estrogen-Related Receptor alpha (ERRa) (AID 2282971). As to conditions: HepG2 Attagene TRANS reporter, ERRa transactivation. An outline of the steps: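 Transfected HepG2, 24 h dosing, ERRa-Gal4 chimera driving GAL4-UAS reporter. Readout: reporter mRNA via RT-PCR plus capillary electrophoresis (fluorescence). Positive direction vs DMSO control.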

For test [3], the target named is X-box-binding protein 1 (Homo sapiens) (UniProt P17861). Kind of test: ATG_Xbp1_CIS: Attagene CIS-FACTORIAL HepG2 Assay for human X-box Binding Protein 1 (XBP1) (AID 2282972; active = hit-call score of the fitted dose curve at least 0.9, where 1 is the maximum; inactive = score below 0.9). The note with it: HepG2 XBP1 cis-element reporter, Attagene multiplex; actives raise or lower the signal. In outline:
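HepG2, transient MRTU transfection (cis-promoter driven), 24 h compound exposure. Total RNA → oligo(dT) RT → PCR → 6-FAM labeling → HpaI cut → CE. Bidirectional fit vs DMSO.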

Test [4] can be described thus: ATG_M_19_TRANS: Attagene TRANS-FACTORIAL HepG2 Assay for M19 Transcription Factor (Internal Marker) (AID 2282974). As to conditions: HepG2 Attagene TRANS-FACTORIAL M19 internal marker reporter. An outline of the steps:
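Background-control readout: after 24 h chemical exposure of transfected HepG2 carrying GAL4-driven reporter units, RNA was reverse-transcribed, amplified, fluorescently labeled and sized by capillary electrophoresis; gain-of-signal fit against DMSO.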

The target of test [5] is Estrogen-related receptor gamma (Homo sapiens) (UniProt P62508). Kind of test: ATG_ERRg_TRANS: Attagene TRANS-FACTORIAL HepG2 Assay for human Estrogen-Related Receptor gamma (ERRg) (AID 2282977).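 Note: hits increase reporter signal over DMSO so potencies reflect activators.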 As to conditions: HepG2 Attagene TRANS reporter, ERRg transactivation. An outline of the steps:
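Transient HepG2 transfectants, 24 h compound exposure, GAL4-UAS reporter mRNA by RT-PCR/6-FAM labelling/capillary electrophoresis; positive direction vs DMSO.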

Test [6] deals with Glucocorticoid receptor (Homo sapiens) (UniProt P04150). In words: ATG_GR_TRANS: Attagene TRANS-FACTORIAL HepG2 Assay for human Glucocorticoid Receptor (GR) (AID 2282978).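 Note: activators score as hits since higher reporter transcript over DMSO is fitted.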 The note with it: HepG2 Attagene TRANS GR reporter, mRNA transcription. An outline of the steps:
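Readout is reporter transcript from a chimeric GR-Gal4 acting on GAL4-UAS in transfected human HepG2 liver cells after 24 h exposure, quantified by RT-PCR and capillary electrophoresis. Activation fitted upward against DMSO.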

For test [7], the target named is Bile acid receptor (Homo sapiens) (UniProt Q96RI1). Kind of test: ATG_FXR_TRANS: Attagene TRANS-FACTORIAL HepG2 Assay for Farnesoid X Receptor (FXR) (AID 2282979).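 Note: hits raise reporter mRNA above DMSO so AC50 marks FXR activation.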 The note with it: HepG2 Attagene TRANS FXR-GAL4 reporter transcription. An outline of the steps:
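Read-out: fluorescent reporter transcripts quantified by capillary electrophoresis after RT-PCR of total RNA. Source cells were HepG2 transiently carrying chimeric NR-GAL4 plus GAL4-UAS reporter units, dosed 24 h. Activity fitted upward relative to DMSO baseline.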

Test [8] in a line: ATG_M_06_TRANS: Attagene TRANS-FACTORIAL HepG2 Assay for M06 Transcription Factor (Internal Marker) (AID 2282983). The note with it: HepG2 Attagene TRANS M06 internal marker reporter. An outline of the steps: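 After a 24 h chemical treatment of transfected HepG2, RNA underwent DNase I treatment, reverse transcription and reporter-specific PCR; labelled, HpaI-digested products were sized by capillary electrophoresis. Signal increase relative to DMSO defined activity.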

A short description of test [9]: ATG_M_32_TRANS: Attagene TRANS-FACTORIAL HepG2 Assay for M32 Transcription Factor (Internal Marker) (AID 2282984).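 Note: transcript level of a background control reporter unit measured by RT-PCR and capillary electrophoresis.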 The note with it: HepG2 Attagene TRANS M32 internal marker reporter. An outline of the steps:
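Using transiently transfected HepG2 cells exposed to test chemicals for 24 h, reporter transcripts are converted to labelled cDNA fragments and quantified by capillary electrophoresis. DMSO defines the activity baseline.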

The target of test [10] is Nuclear receptor subfamily 4 group A member 2 (Homo sapiens) (UniProt P43354). In words: ATG_NURR1_TRANS: Attagene TRANS-FACTORIAL HepG2 Assay for human Nuclear Receptor Related Protein 1 (NURR1) (AID 2282985). As to conditions: HepG2 Attagene TRANS reporter, mRNA readout. In outline: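 Cells: HepG2, transiently transfected. Exposure: 24 h. Detection: fluorescence of labelled RT-PCR products separated by capillary electrophoresis; upward fit versus DMSO.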
Chain of Nuclear receptor subfamily 4 group A member 2 (Homo sapiens) (P43354 whole entry, looked up): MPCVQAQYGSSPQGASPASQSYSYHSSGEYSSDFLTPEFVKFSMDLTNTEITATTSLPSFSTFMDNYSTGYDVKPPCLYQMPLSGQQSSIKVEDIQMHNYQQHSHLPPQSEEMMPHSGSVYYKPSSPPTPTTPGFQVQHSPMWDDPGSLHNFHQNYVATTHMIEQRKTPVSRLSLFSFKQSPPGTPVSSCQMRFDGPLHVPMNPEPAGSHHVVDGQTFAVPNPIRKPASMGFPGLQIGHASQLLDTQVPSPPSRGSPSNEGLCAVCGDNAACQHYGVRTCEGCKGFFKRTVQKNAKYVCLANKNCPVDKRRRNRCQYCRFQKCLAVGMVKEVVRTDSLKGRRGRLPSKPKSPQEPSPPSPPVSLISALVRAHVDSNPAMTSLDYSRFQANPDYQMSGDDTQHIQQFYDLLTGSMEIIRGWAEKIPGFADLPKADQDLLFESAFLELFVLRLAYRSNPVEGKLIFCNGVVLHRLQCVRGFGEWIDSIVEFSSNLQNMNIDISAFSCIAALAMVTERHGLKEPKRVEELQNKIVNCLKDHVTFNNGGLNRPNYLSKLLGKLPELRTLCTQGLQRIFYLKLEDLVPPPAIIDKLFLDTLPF

The target of test [11] is Transcriptional activator Myb (Homo sapiens) (UniProt P10242). In words: ATG_Myb_CIS: Attagene CIS-FACTORIAL HepG2 Assay for human Myeloblastosis (Myb) Proto-Oncogene Transcription Factor (AID 2282986; active = hit-call score of the fitted dose curve at least 0.9, where 1 is the maximum; inactive = score below 0.9). As to conditions: HepG2 Attagene CIS-FACTORIAL Myb reporter transcription; actives raise or lower the signal. In outline: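 Reporter mRNA is quantified by RT-PCR and capillary electrophoresis 24 h after dosing HepG2 cells transfected with cis-regulated reporter units, which track endogenous transcription factor activity. Gain and loss of signal are fitted versus DMSO baseline.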
Chain of Transcriptional activator Myb (Homo sapiens) (P10242 whole entry, looked up): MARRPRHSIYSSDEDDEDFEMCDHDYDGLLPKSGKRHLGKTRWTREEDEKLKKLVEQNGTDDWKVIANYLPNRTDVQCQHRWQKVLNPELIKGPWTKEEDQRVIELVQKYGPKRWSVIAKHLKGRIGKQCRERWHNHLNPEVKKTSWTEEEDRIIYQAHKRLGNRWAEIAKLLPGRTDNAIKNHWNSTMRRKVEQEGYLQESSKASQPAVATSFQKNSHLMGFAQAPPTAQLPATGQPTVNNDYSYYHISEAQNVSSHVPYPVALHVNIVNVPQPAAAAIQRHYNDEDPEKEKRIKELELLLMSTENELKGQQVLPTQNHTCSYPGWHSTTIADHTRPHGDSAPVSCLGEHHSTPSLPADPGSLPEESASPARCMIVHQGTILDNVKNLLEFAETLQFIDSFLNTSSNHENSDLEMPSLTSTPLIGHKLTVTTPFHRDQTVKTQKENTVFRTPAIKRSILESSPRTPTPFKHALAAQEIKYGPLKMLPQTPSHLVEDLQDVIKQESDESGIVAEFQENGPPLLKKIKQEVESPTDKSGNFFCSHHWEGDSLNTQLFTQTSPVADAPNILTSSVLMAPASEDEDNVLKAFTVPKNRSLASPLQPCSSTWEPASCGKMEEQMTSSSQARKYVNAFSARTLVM

Test [12] concerns the target Nuclear respiratory factor 1 (Homo sapiens) (UniProt Q16656). Kind of test: ATG_NRF1_CIS: Attagene CIS-FACTORIAL HepG2 Assay for human Nuclear Respiratory Factor 1 (NRF1) Orphan Gene (AID 2282987; active = hit-call score of the fitted dose curve at least 0.9, where 1 is the maximum; inactive = score below 0.9). The note with it: HepG2 NRF1 cis-element reporter, Attagene multiplex; actives raise or lower the signal. In outline: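 Endogenous NRF1-driven reporter transcription in transfected HepG2 cells after 24 h treatment. Readout: RT-PCR products, 6-FAM labelled and resolved by capillary electrophoresis; changes fitted both directions relative to DMSO.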

The nature of test [13]: ATG_NFI_CIS: Attagene CIS-FACTORIAL HepG2 Assay for human Nuclear Factor I (NFI) (AID 2282989; active = hit-call score of the fitted dose curve at least 0.9, where 1 is the maximum; inactive = score below 0.9). As to conditions: HepG2 cis-regulatory reporter, NFI response element transcription; actives raise or lower the signal. In outline:
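After transient transfection of HepG2 with cis-promoter reporter constructs and 24 h dosing, RNA is reverse-transcribed, amplified, 6-FAM end-labelled and HpaI-digested before capillary analysis. Bidirectional curve fitting against DMSO.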

In test [14] the target is Myc proto-oncogene protein (Homo sapiens) (UniProt P01106). Kind of test: ATG_Myc_CIS: Attagene CIS-FACTORIAL HepG2 Assay for human Myelocytomatosis (Myc) Proto-Oncogene Transcription Factor (AID 2282990; active = hit-call score of the fitted dose curve at least 0.9, where 1 is the maximum; inactive = score below 0.9). As to conditions: HepG2, Attagene cis-reporter transcription factor activity; actives raise or lower the signal. An outline of the steps:
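HepG2, transient MRTU transfection (cis promoters, endogenous TFs); 24 h dosing; TriZol RNA → oligo(dT) RT → PCR → 6-FAM primer extension → HpaI cut → CE. Bidirectional fit vs DMSO.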

Test [15] addresses Nuclear receptor subfamily 1 group I member 3 (Homo sapiens) (UniProt Q14994). Kind of test: ATG_CAR_TRANS: Attagene TRANS-FACTORIAL HepG2 Assay for human Constitutive Androstane Receptor (CAR) (AID 2282969).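 Note: activators raise reporter mRNA above DMSO so AC50 marks induction.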 As to conditions: HepG2 Attagene TRANS-FACTORIAL CAR reporter. In outline:
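Readout is reporter mRNA induction, quantified by fluorescent primer extension and capillary electrophoresis after RT-PCR. Cells were HepG2 transiently carrying chimeric NR-Gal4 constructs with GAL4-UAS reporters, treated for 24 h; activity scored upward from DMSO.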

The nature of test [16]: ATG_GAL4_TRANS: Attagene TRANS-FACTORIAL HepG2 Assay for GAL4 (Internal Marker) (AID 2282976). The note with it: HepG2 Attagene TRANS GAL4 internal marker reporter. An outline of the steps:
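RT-PCR/capillary electrophoresis readout of reporter mRNA. HepG2, transient MRTU transfection (GAL4-UAS reporters), 24 h compound exposure. Background-control endpoint, positive direction vs DMSO baseline.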

Test [17] addresses Oxysterols receptor LXR-alpha (Homo sapiens) (UniProt Q13133). Kind of test: ATG_LXRa_TRANS: Attagene TRANS-FACTORIAL HepG2 Assay for human Liver X Receptor alpha (LXRa) (AID 2282980). As to conditions: HepG2 Attagene TRANS reporter, LXRa transactivation. In outline:
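Read-out: reporter transcript levels by RT-PCR plus capillary electrophoresis, fluorescence intensity. Transiently transfected HepG2, exogenous NR-GAL4 chimera, GAL4-UAS reporters; 24 h compound exposure. Activity = increase over DMSO negative control.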

The target in test [18] is Oxysterols receptor LXR-beta (Homo sapiens) (UniProt P55055). Kind of test: ATG_LXRb_TRANS: Attagene TRANS-FACTORIAL HepG2 Assay for human Liver X Receptor beta (LXRb) (AID 2282981). As to conditions: HepG2 Attagene TRANS GAL4-LXRb reporter, mRNA. In outline: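 Cells: HepG2, transiently transfected with GAL4-UAS reporter units plus LXRb-Gal4 fusion. Treatment: 24 h. Detection: reporter mRNA by RT-PCR, 6-FAM labelling, HpaI digestion, capillary electrophoresis.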
Chain of Oxysterols receptor LXR-beta (Homo sapiens) (P55055 whole entry, looked up, the tested form may be a part): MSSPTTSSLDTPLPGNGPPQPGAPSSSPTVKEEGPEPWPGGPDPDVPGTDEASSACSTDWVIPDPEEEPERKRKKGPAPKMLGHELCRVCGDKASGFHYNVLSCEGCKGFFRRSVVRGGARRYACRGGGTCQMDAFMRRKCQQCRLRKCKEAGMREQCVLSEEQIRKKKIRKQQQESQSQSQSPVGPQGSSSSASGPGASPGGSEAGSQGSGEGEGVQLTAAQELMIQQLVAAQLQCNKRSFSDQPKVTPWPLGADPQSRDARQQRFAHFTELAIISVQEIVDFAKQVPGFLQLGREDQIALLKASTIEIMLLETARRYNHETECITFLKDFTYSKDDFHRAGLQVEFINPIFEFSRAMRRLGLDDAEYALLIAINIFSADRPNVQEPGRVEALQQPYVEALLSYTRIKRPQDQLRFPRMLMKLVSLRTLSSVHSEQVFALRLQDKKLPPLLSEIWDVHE

Test [19] deals with Hepatocyte nuclear factor 4-alpha (Homo sapiens) (UniProt P41235). In words: ATG_HNF4a_TRANS: Attagene TRANS-FACTORIAL HepG2 Assay for human Hepatocyte Nuclear Factor 4 alpha (HNF4a) (AID 2282982). The note with it: HepG2 HNF4a transactivation reporter, mRNA readout. In outline: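 Transfected HepG2 reporter cells are dosed for 24 h; reporter RNA is reverse-transcribed, amplified, fluorescently labelled and HpaI-digested before CE sizing. Positive-direction fit against DMSO.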

Results filed as inconclusive are left out. Activity calls are given as the source filed them. Rule for the calls, unless noted: active = hit-call score of the fitted dose curve at least 0.9, where 1 is the maximum; inconclusive = response in the unintended direction; inactive = score below 0.9.

Chain of Oxysterols receptor LXR-alpha (Homo sapiens) (Q13133 whole entry, looked up, the tested form may be a part): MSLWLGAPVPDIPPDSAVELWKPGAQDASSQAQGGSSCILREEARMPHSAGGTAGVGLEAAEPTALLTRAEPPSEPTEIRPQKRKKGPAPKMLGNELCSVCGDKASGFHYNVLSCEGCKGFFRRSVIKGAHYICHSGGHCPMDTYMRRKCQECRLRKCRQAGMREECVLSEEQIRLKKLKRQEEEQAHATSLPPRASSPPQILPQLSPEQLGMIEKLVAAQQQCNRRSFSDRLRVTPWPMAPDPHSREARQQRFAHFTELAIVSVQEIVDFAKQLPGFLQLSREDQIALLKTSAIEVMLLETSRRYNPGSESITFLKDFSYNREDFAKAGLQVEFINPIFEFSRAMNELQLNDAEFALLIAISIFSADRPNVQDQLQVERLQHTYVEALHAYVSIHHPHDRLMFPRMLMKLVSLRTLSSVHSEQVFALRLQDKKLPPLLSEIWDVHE
Chain of Bile acid receptor (Homo sapiens) (Q96RI1 whole entry, looked up, the tested form may be a part): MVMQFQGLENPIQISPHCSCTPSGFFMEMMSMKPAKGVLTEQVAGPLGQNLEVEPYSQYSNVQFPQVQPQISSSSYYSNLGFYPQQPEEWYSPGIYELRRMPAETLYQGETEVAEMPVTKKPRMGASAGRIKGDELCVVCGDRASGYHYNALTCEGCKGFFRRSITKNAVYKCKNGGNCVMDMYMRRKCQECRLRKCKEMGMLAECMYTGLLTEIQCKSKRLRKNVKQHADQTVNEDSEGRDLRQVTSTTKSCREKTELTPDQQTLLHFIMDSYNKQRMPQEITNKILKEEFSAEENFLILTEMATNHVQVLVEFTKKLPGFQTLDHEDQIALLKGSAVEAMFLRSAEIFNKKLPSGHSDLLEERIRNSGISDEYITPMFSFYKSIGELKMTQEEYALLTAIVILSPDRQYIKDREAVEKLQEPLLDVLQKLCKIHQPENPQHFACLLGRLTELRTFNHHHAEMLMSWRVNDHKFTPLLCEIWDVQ
Chain of Steroid hormone receptor ERR1 (Homo sapiens) (P11474 whole entry, looked up, the tested form may be a part): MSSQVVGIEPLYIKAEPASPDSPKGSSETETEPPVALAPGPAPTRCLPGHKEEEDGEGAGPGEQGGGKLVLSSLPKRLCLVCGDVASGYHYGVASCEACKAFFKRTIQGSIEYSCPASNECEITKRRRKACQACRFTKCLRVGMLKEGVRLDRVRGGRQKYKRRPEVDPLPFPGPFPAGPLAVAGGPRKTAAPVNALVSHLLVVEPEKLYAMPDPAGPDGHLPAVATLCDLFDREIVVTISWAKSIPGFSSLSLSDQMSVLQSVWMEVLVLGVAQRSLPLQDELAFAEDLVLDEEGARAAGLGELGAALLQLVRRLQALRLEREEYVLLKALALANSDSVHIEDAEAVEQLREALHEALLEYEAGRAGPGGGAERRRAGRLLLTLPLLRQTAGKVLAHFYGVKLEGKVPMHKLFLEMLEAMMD
Chain of Glucocorticoid receptor (Homo sapiens) (P04150 whole entry, looked up, the tested form may be a part): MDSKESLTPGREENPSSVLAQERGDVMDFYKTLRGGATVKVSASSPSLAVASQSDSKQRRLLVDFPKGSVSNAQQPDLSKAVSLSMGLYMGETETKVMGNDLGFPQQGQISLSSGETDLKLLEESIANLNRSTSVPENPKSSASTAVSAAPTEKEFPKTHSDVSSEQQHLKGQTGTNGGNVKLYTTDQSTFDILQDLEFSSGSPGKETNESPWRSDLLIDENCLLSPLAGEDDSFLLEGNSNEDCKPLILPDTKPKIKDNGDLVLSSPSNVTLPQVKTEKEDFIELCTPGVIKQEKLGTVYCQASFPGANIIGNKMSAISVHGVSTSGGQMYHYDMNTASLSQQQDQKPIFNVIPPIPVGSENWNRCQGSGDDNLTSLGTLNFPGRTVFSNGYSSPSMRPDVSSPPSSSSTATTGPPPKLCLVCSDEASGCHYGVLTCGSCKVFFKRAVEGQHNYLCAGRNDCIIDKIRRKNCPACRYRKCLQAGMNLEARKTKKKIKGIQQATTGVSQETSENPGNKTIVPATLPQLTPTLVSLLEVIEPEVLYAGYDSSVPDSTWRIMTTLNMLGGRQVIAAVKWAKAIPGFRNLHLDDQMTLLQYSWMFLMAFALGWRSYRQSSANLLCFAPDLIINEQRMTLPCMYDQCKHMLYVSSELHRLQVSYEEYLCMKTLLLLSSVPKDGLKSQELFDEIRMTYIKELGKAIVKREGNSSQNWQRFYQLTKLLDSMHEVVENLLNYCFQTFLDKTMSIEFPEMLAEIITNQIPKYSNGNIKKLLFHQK
Chain of Estrogen-related receptor gamma (Homo sapiens) (P62508 whole entry, looked up, the tested form may be a part): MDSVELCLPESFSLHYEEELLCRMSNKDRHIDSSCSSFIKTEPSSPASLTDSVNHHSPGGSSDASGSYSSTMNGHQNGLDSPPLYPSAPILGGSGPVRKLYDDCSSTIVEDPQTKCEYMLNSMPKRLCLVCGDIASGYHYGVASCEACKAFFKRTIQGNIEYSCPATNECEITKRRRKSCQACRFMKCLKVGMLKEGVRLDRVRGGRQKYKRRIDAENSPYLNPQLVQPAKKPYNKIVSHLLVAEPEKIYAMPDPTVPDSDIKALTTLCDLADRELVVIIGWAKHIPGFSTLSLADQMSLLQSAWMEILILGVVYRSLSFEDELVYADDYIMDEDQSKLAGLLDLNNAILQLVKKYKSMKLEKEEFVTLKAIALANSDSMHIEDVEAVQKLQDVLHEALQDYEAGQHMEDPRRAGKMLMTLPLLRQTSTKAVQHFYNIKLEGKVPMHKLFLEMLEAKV
Chain of Estrogen receptor (Homo sapiens) (P03372 whole entry, looked up, the tested form may be a part): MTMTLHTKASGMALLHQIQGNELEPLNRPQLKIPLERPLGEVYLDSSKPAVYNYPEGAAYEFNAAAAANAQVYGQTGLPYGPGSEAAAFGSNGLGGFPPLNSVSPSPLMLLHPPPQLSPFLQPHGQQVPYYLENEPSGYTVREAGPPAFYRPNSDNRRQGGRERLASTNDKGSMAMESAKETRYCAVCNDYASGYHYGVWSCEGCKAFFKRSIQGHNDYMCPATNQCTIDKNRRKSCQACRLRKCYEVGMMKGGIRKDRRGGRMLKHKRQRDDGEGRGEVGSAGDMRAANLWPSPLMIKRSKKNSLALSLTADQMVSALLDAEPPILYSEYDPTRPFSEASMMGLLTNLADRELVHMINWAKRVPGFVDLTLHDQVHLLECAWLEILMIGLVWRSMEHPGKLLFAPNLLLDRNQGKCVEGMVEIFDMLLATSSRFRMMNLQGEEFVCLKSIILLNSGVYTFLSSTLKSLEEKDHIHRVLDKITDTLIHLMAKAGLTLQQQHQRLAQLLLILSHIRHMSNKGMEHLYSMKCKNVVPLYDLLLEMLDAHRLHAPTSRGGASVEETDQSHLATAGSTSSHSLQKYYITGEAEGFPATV

A word on the AC50: it is the concentration giving half of the maximal activity seen. On to `CC(c1ccccc1)(c1ccc(O)cc1)c1ccc(O)cc1`, for which the AC50 was 0.145 µM (active) in [1], 15 µM (active) in test [3], 12.5 µM (active) in test [7] and 18.2 µM (active) in [10]. The outcome in test [2], in test [4], in test [5], in [6], in [8] and in test [9] was inactive. The call in [11], in test [12], in [13] and in test [14] was inactive.
Turning to `CNC(=O)O/N=C/C(C)(C)S(C)(=O)=O`, the compound was called inactive in test [15], in test [3], in [4], in [9], in [10] and in test [11]. In addition, the result in test [12], in [13] and in [14] was inactive.
In the case of `O=C(Nc1ccc(Br)cc1)c1cc(Br)cc(Br)c1O`, the outcome in [1], in test [2], in test [4], in test [16], in test [5] and in [7] was inactive. Also, the outcome in test [17], in test [18], in [9], in test [11] and in test [14] was inactive. In addition, the results for the AC50 in test [3] and in test [13] were 4.92 µM (active) and 2.27 µM (active), respectively.
`CC(C)O.CC(C)O.OCCN(CCO)CCO.OCCN(CCO)CCO.[Ti]`: the compound was classed as inactive in test [15], in [3], in [16], in test [17], in test [18] and in test [8]. For the same compound, the call in test [9], in test [11], in test [13] and in test [14] was inactive.
Regarding `O=c1[nH]c2ccccc2n1C1CCN(CCCC(c2ccc(F)cc2)c2ccc(F)cc2)CC1`, the outcome in [1], in test [2], in test [3], in [4], in test [16] and in test [5] was inactive. Further, the compound was classed as inactive in test [7], in test [8], in [9], in [11], in [12] and in [13]. In addition, in test [14], the call was inactive.
For the compound `N#CCCC(Br)(C#N)CBr` (stereo unspecified), the outcome in test [1], in [2], in test [4], in [6], in test [7] and in test [9] was inactive. Also, the outcome in [10], in [11], in test [12] and in test [14] was inactive. Moreover, the AC50 in test [3] is 57.9 µM (active); in test [13] it was 54.3 µM (active).
With `c1ccc2c(c1)Oc1ccccc1O2`, the result in [15], in test [3], in test [11], in test [13] and in test [14] was inactive.
Turning to `Nc1ccc(N)cc1`, the outcome in [15], in test [3], in [4], in test [16], in [7] and in test [17] was inactive. In addition, the outcome in test [18], in test [19], in test [9], in [11], in test [12] and in test [13] was inactive. Moreover, the call in test [14] was inactive.
With `CCOc1cc(C=O)ccc1O`, the outcome in [15], in [3], in test [4], in test [16], in test [6] and in test [17] was inactive. The outcome in test [8], in test [9], in [11], in test [12], in [13] and in test [14] was inactive.
